Source: PubChem BioAssay (National Center for Advancing Translational Sciences (NCATS))
Giardia kill: Small Molecules that selectively kill Giardia lamblia: qHTS. Giardia lamblia trophozoite viability. activity change, % at 7.66 µM, hits read low. 0.15% of 340,000 active; in the data active = activity change below about -80%; inconclusive = between about -30% and that limit;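 also: parasites exposed to compound for two days anaerobically before the ATP read; % is scaled to controls: 0 for no effect and ±100 for the full control effect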
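Killing of trophozoites was scored by loss of ATP luminescence after a 48 hrs anaerobic exposure to compounds at 37 deg C, using 100 cells per well.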
KB-3-1 tox: qHTS assay for MDR1-selective chemotherapeutics: Primary screen using the parental adenocarcinoma cell KB-3-1 | KB-3-1 viability, CellTiter-Glo ATP luminescence, 72 h | Potency, µM (highest dose often 46.1 µM), usual class: cytotoxic | 1.4% of 400,000 active | AID 1347075, 2019; also: potency is read from the fitted curve at half-maximal effect; % is scaled to controls: 0 for no effect and ±100 for the full control effect; nearly all actives have a fitted effect of over 60% in size
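Parental KB-3-1 viability, qHTS format: 72 h compound exposure, 37 °C; CellTiter-Glo; media-only wells and DMSO plates as controls; concentration-effect fits on corrected data.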
KB-V1 MDR tox: qHTS assay for MDR1-selective chemotherapeutics: Primary screen using the drug-selected MDR subline cells KB-V1. Potency, µM (titrated, usually from 46.1 µM), actives largely listed as cytotoxic. 3.4% of 400,000 active. KB-V1 MDR cells viability, CellTiter-Glo, 72 h; also: potency is read from the fitted curve at half-maximal effect; % is scaled to controls: 0 for no effect and ±100 for the full control effect; nearly all actives have a fitted effect of over 60% in size
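KB-V1 MDR subline cells in DMEM (phenol-red free, 10% FBS) exposed to compounds in qHTS concentration series for 72 h at 37 degrees C. Viability read by CellTiter-Glo luminescence; concentration-effect curves fitted after normalization and correction.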
MCF10A rereplic: A quantitative high throughput screen for small molecules that induce DNA re-replication in MCF 10a normal breast cells | MCF 10A DNA re-replication, Hoechst nuclear intensity, 48 h | Potency, µM (highest dose often 46.1 µM), for inactives: at the top dose activity, positive = re-replication, actives largely listed as activators | 2.9% of 350,000 active; also: potency is read from the fitted curve at half-maximal effect; % of control where 0% means no effect; nearly all actives have a fitted effect of over 50% in size
S-ASM inh: Inhibitors of Secretory Acid Sphingomyelinase (S-ASM): qHTS; Sphingomyelin phosphodiesterase (Homo sapiens), P17405; placental ASM, HMU-PC fluorogenic substrate, 60 min; Potency, µM (titrated, usually from 57.5 µM), without a hit: at the top dose activity change, negative = inhibition, most hits filed as inhibitors; 0.006% of 340,000 active; AID 504937, 2011; also: potency is read from the fitted curve at half-maximal effect
Target sequence (P17405 47-631 limits assumed): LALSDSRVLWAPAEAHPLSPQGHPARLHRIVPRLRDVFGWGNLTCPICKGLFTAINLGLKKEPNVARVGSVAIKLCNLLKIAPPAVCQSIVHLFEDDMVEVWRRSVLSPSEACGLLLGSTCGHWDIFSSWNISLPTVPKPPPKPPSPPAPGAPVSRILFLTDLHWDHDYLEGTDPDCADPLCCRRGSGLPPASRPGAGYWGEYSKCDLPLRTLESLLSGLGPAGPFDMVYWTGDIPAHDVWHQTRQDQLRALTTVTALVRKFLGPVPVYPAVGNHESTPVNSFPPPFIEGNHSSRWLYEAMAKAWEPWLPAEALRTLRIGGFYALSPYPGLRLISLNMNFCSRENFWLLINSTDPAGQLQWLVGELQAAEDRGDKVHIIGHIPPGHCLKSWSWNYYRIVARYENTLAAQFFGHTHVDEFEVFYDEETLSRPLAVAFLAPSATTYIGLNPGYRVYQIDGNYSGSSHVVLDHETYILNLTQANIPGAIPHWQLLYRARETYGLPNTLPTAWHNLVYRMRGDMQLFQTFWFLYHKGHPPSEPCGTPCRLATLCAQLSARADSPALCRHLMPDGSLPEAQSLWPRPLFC
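Human placenta-derived ASM preincubated with compound 10 min at room temperature, then reacted with 9 uM (final) fluorogenic HMU-PC substrate for 60 min at 37 C. Stop solution raises pH to 10; fluorescence read at Ex 386/Em 447 nm.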
SW480 rerep: A quantitative high throughput screen for small molecules that induce DNA re-replication in SW480 colon adenocarcinoma cells; SW480 DNA re-replication, Hoechst DNA content imaging, 48 h; Potency, µM (titrated, usually from 46.1 µM), for inactives: top-dose re-replication activation, usual class: activators; 1.8% of 340,000 active; AID 624297, 2012; also: potency is read from the fitted curve at half-maximal effect; % of control where 0% means no effect; nearly all actives have a fitted effect of over 55% in size
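Treated cells incubate 48 hr (37 C, 5% CO2), are stained 40 min with Hoechst, and nuclear fluorescence is enumerated; a rise in nuclei with high DNA signal marks re-replication.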
* hit, by the source's call; i = inactive; ? = inconclusive; · = not tested or not shown; ! = repeats disagree; [ ] = another dose, or the depositor's remark. An excerpt weighted towards active compounds, which were near 6.9% of everything screened. Unless noted, calls follow the shape of the dose curve; as a rule, active = well fitted curve in the direction sought with a large enough effect; inconclusive = small, poorly fitted or top-dose-only effect, or another doubt; inactive = no such curve, though single readings can be large; an effect the other way counts as inactive or inconclusive.

SMILES	Giardia kill	KB-3-1 tox	KB-V1 MDR tox	MCF10A rereplic	S-ASM inh	SW480 rerep
CCOC(=O)C1CCN(Cc2ccc(O)c3ncccc23)CC1	-22	23µM*	16µM*	4.1µM*	0%	0.92µM*
Cc1cccc(NC(=O)c2cc(-c3ccccn3)nc3ccccc23)c1C	-21	?	10µM*	?	-2%	16%
Cc1nc2ccccc2c(=O)n1/N=C/c1cn[nH]c1-c1ccccc1	-1	?	i	10%	-3%	-5%
CN(c1ccccc1)S(=O)(=O)c1cccc(NC(=O)COc2cccc([N+](=O)[O-])c2)c1	-9	i	18µM*	1%	-1%	-2%
COc1cc(NS(=O)(=O)c2ccc(Br)cc2)c(OC)cc1NC(=O)c1ccco1	-5	i	8.2µM*	-1%	-7%	6%
CC(C)CCNC(=O)c1ccc2c(c1)ncn2C1CCCCC1	15	i	13µM*	25%	-1%	-14%
C/C(=N\O)c1ccc2c3ccccc3n(C)c2c1	8	2.6µM*	?	-1%	18%	0%
O=[N+]([O-])c1cc(/C=N/O)ccc1SCc1ccccc1Cl	11	i	21µM*	?	-19%	?
CN(CC(=O)Nc1c(Cl)cccc1Cl)C(=O)c1ccc2ccccc2n1	-3	i	i	2%	·	-1%
CC1=C(c2ccc(C)c(C)c2)S(=O)(=O)N=C1N1CCC(C(=O)Nc2cccc(F)c2)CC1	·	i	i	·	·	·
O=C1N(c2ccccc2C(F)(F)F)O[C@]1(c1ccccc1)C1CCCCC1	4	i	i	18µM*	-11%	13µM*
Cc1ccc(CNC(=O)c2nnn(Cc3ccc(F)cc3)c2N)cc1	·	i	i	·	·	·
CC(=O)Nc1c(Cl)cc(Cl)c2c1Cc1cc(Cl)ccc1-2	-15	i	i	4%	2%	16%
N/C(=N\N=C\c1ccnc2ccccc12)SC1CC(=O)N(c2ccc(Br)cc2)C1=O (centres undefined)	5	i	i	7.3µM*	-3%	0%
COc1ccccc1CNC(=O)COC(=O)C1CCN(c2ccc(C(F)(F)F)cn2)CC1	3	i	i	8%	-2%	4.6µM*
O=C(NCc1ccccc1)c1cc(=O)nc2sc(-c3ccccc3)nn12	-25	?	13µM*	11%	-2%	0%
CSc1nc(-c2ccccc2)nc(C(C)C)n1	-29	i	?	-1%	-5%	-18%
Oc1ccccc1/C=N/NC(=S)NC1CC2C=CC1C2 (centres undefined)	16	?	i	10µM*	225%	26%
Cc1cccc(C(=O)Nc2cccc(NC(=O)c3ccccc3)c2)c1	-13	i	i	0%	-4%	-2%[9.22 µM]
O=C(CCc1nc2ccccc2c(=O)[nH]1)Nc1ccc(N2CCCCC2)cc1	-6	i	i	0%	-4%	11%
Cc1nc(Nc2ccc(O)cc2)c2c3c(sc2n1)CCCC3	-2	i	i	?	0%	4%
Cc1noc(C)c1S(=O)(=O)N(CC(=O)NCCc1ccc(Cl)cc1)c1ccc(C(C)C)cc1	·	i	i	·	·	·
CCn1c(=O)c(C(=O)Nc2ncccc2O)c(O)c2ccccc21	21	i	i	?	-1%	5%
